From PubChem BioAssay AID720707 (National Center for Advancing Translational Sciences (NCATS), 2013) come the findings set out here.

Out of some 360,000 compounds screened, about 270 (0.075%) were called active. Entries that show only a call come without a potency. The call rests on the fitted dose curve; in most records, active means well fitted activation curve with a large enough effect; inconclusive means small, poorly fitted or top-dose-only effect; inactive means no such curve, though single readings can be large or run the other way. This excerpt belongs to a sample that is enriched for actives.
Potency means the concentration at half of the fitted maximal effect.

Sequence of Rap guanine nucleotide exchange factor 3 (Homo sapiens) (O95398 whole entry, looked up): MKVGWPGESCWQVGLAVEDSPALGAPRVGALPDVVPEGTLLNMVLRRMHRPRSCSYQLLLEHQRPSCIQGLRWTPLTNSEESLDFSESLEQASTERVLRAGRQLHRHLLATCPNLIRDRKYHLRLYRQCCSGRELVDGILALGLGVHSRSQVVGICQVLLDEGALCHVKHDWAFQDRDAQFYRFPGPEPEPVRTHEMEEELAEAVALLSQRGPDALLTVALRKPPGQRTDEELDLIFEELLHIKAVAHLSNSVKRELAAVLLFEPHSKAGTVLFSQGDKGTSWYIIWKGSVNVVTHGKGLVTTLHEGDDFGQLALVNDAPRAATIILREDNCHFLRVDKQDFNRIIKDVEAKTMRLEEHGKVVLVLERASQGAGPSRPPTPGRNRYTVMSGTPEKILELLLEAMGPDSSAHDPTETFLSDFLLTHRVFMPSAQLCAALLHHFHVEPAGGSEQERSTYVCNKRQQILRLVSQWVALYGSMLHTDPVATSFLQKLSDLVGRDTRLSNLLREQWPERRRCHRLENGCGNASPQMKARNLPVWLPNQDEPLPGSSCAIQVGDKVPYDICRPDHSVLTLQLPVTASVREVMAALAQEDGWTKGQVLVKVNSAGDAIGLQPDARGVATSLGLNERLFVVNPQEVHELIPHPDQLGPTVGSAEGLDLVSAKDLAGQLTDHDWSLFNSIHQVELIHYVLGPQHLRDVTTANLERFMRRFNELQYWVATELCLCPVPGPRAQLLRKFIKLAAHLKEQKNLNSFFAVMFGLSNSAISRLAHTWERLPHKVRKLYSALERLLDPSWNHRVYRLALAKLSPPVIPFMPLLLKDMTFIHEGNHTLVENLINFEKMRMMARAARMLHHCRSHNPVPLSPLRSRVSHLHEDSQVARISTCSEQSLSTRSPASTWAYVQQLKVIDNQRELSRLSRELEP

This experiment concerns the target Rap guanine nucleotide exchange factor 3 (Homo sapiens) (UniProt O95398). Put plainly: qHTS for Agonist of cAMP-regulated guanine nucleotide exchange factor 3 (EPAC1): primary screen. Further: nearly all actives have a fitted effect of over 60% in size. The conditions noted are these: biochemical assay; series mostly up to 154 µM. An excerpt:
In multi-cellular eukaryotic organisms, the effects of cAMP are transduced by two ubiquitously-expressed intracellular cAMP receptors, the classic protein kinase A/cAMP-dependent protein kinase (PKA/cAPK) and the more recently discovered exchange protein directly activated by cAMP/cAMP-regulated guanine nucleotide exchange factor (EPAC/cAMP-GEF). Both PKA and EPAC are ubiquitously expressed in all tissues, and an increase in intracellular cAMP levels will lead to the activation of both PKA and EPAC. Therefore, careful dissections of the individual role and relative contribution of EPAC and PKA within the overall cAMP signaling in various model systems are critical for further elucidating the mechanism of cAMP signaling. To date no EPAC-specific antagonists and agonist, as well as isoform-specific agonists have been reported, and developing EPAC-specific pharmacological probes to determine the physiological functions that EPAC play in the overall cAMP-mediated signaling remains a major challenge within the research field. Furthermore, identified regulators of EPAC may lead to new mechanism-based therapeutic strategies specifically targeting the EPAC / cAMP-signaling components as EPAC has been implicated to play important roles in major human pathological conditions such as diabetes, heart disease, and cancer.
This qHTS will be used to screen the Molecular Libraries Small Molecule Repository (MLSMR) as a concentration-titration series using the NCGC unique quantitative screening (qHTS) platform to find activators for EPAC1. In addition, this assay will also be used as a counterscreen for the EPAC2 qHTS. This fluorescent based assay is developed and validated for EPAC1 that measures exchange using EPAC effector Rap1 complex with BODIPY-GDP, a GDP analog with a tethered fluorophores. Activators are identified by monitoring the change in fluorescence signal as the exchanged free BODIPY-GDP has a reduced fluorescence compared to Rap1-bound BODIPY-GDP. Increase in signal (activation) is the desired outcome for the EPAC1 agonist while no activity in this assay is desired for the EPAC2 agonist counterscreen.
[1] de Rooij, J., Zwartkruis, F. J., Verheijen, M. H., Cool, R. H., Nijman, S. M., Wittinghofer, A., and Bos, J.L. (1998) Nature 396, 474-477
NIH Chemical Genomics Center [NCGC]
NIH Molecular Libraries Probe Centers Network [MLPCN]
Assay Submitter (PI): Xiaodong Cheng, The University of Texas Medical Branch
Briefly, three uL of reagents (100 nM EPAC1, 250 nM RAP1B-BODIPY-GDP, 50 uM GDP) were dispensed into a 1536-well Greiner black solid-bottom medium binding assay plate. Controls and test compounds (23 nL) were transferred to the plate via a Kalypsys pin tool equipped with a 1536-pin array. The plates were centrifuged at 1,000 rpm for 15 seconds followed by 5 minute incubation at room temperature. The assay plates were read at 5 minute intervals for 30 minutes in the ViewLux plate reader using 480nm excitation and 540nm emission filters. The results were normalized to the agonist positive control of 6.5 mM cAMP.
Background: qHTS replaces the single test concentration by a dilution series.
With `Cc1cc([N+](=O)[O-])nn1CC(=O)Nc1ccc(Cc2ccncc2)cc1`, the Potency result was “inactive”.

Consider `CC(C)Oc1ccc(C(=O)NC(C)(C)CO)cc1`, for which the Potency entry was “inactive”.

For `C=CCN1CCN(c2ccncc2S(=O)(=O)N2CCN(C)CC2)CC1`, the Potency entry is “inactive”.

For `COc1ccc(-n2c(SCC(=O)Nc3ccc4c(c3)OCO4)nnc2C(C)N2CCCCC2)cc1` (configuration not stated), the Potency entry is “inactive”.

`Cc1ccsc1CNn1cnnc1SCc1ccccc1F`: the Potency result was “inactive”.

Consider `CC(=O)NC(C)(C)C1CC=C(C)/C(=N\O)C1` (configuration not stated), for which the Potency result was “inactive”.

For the molecule `C[n+]1ccc(/C=C/c2c[nH]c3ccccc23)cc1`, the Potency is 100 µM (active).

On to `NS(=O)(=O)c1cc(C(=O)OCC(=O)NNC(=O)c2ccccc2)ccc1Cl`, for which the Potency result was “inactive”.

Regarding `Cc1ccc(C)c(S(=O)(=O)N2CCCOC2CNC(=O)C(=O)NC2CCCCC2)c1` (configuration not stated), the Potency result is “inactive”.

In the case of `CSc1nnc2c(n1)OC(c1ccsc1)N(C(C)=O)c1ccccc1-2` (configuration not stated), the Potency result was “inactive”.

`O=C1CCCN2N=C(SCC(=O)Nc3ccc(Br)cc3)SC2=N1`: the Potency result was “inactive”.

As to `COc1ccc([N+](=O)[O-])cc1NC(=O)C(C)OC(=O)C1c2ccccc2Oc2ccccc21` (configuration not stated), the Potency result is “inactive”.

Consider `CN(C)c1ccc(C2Nc3ccccc3C(=O)N2NS(=O)(=O)c2ccccc2)cc1` (configuration not stated), for which the Potency entry is “inactive”.

For the molecule `CC(=O)Nc1ccc(S(=O)(=O)N2CCN(C(=O)c3ccccc3F)CC2)cc1`, the Potency result is “inactive”.

As for `O=C(CSc1nnc2c(n1)[nH]c1ccccc12)NC1CCCCC1`, the Potency entry was “inactive”.

With `Cc1cc(C)n2nc(C(=O)N(C)C(c3ccccc3)c3ccccc3)nc2n1`, the Potency entry was “inactive”.

As for `COc1ccc(N2CCN(C(CNS(=O)(=O)c3ccc(C)cc3)c3ccccc3)CC2)cc1` (configuration not stated), the Potency result was “inactive”.

Take `Nc1ccc2nc3c(=O)[nH]c(=S)[nH]c3nc2c1`: the Potency is 89.1 µM (active).

`O=C(O)CCCCCCCCCC[n+]1ccccc1`: the Potency result was “inactive”.

Consider `Cc1ccc(NC(=O)CN(C)C(=O)COC(=O)c2nccnc2N)cc1`, for which the Potency result was “inactive”.

As to `C[C@@H]1CN([C@H](C)CO)C(=O)c2cc(NC(=O)NC3CCCCC3)ccc2O[C@H]1CN(C)S(C)(=O)=O`, the Potency entry is “inactive”.

Turning to `O=C(O)CSCNC(=O)CC12CC3CC(CC(C3)C1)C2`, the Potency entry is “inactive”.

In the case of `O=S(=O)(c1ccccc1)c1nc(Cc2ccccc2)oc1N1CCOCC1`, the Potency result is “inactive”.

With `Cc1ccc(CCNC(=O)C2CCN(S(=O)(=O)N3CCCC3)CC2)cc1`, the Potency result was “inactive”.

On to `CCCn1c(C)cc(/C=C(\C#N)C(=O)OCC(=O)N(C)c2c(N)n(Cc3ccccc3)c(=O)[nH]c2=O)c1C`, for which the Potency entry is “inactive”.

Take `O=C(CN1CCc2ccccc2C1)Nc1cccc(S(=O)(=O)N2CCOCC2)c1`: the Potency entry is “inactive”.

As to `O=C(C1CCN(c2nnc(-n3cccc3)s2)CC1)N1CCc2ccccc2C1`, the Potency entry was “inactive”.

On to `C[C@H]1CN([C@@H](C)CO)C(=O)CCCn2cc(nn2)CO[C@@H]1CN(C)S(=O)(=O)c1cccc(C#N)c1`, for which the Potency result is “inactive”.

On to `O=C(Nc1cc2c3c(c1)CC(=O)N3CCC2)c1ccccc1F`, for which the Potency entry was “inactive”.

`Cn1cnc([N+](=O)[O-])c1Nc1ccccc1O`: the Potency entry was “inactive”.

For `COc1ccc(-c2cc(NC=O)c3ncc(-c4ccccc4)n3c2)cc1OC`, the Potency entry was “inactive”.

On to `COc1cccc(N2CC(NC(=O)c3ccc4ccccc4c3)CC2=O)c1` (configuration not stated), for which the Potency result is “inactive”.

As to `O=C1c2cccnc2C(Nc2ccc(S(=O)(=O)N3CCCCCC3)cc2)N1Cc1ccccc1` (configuration not stated), the Potency entry is “inactive”.

With `CC(=O)Nc1ccc(S(=O)(=O)N(C)CC(=O)NCCC2=CCCCC2)cc1`, the Potency result was “inactive”.

Turning to `COc1ccc(NC(=O)NCCN2CCN(c3ccc(C)cc3)CC2)c(Cl)c1`, the Potency entry is “inactive”.

For `COc1ccc2c3c1O[C@H]1C[C@@H](O)C=C[C@@]31CCN(C)C2`, the Potency entry is “inactive”.

For `CCC1CCCCN1C(=S)Nc1ccc(S(=O)(=O)Nc2ncccn2)cc1` (configuration not stated), the Potency result was “inactive”.

As for `CCOC(=O)N1CCC(N(CCOC)C(=O)Nc2ccc(C)c(C)c2)CC1`, the Potency entry is “inactive”.

Regarding `O=C(O)Cc1csc(NC(=O)CSc2nnnn2-c2ccc(O)cc2)n1`, the Potency result is “inactive”.

As for `O=C(O)c1cccnc1NC1CCCC1`, the Potency result is “inactive”.

With `CCn1cc(CN2CCN(CC(C)(C)C)C(CCO)C2)c2ccccc21` (configuration not stated), the Potency entry was “inactive”.

As for `COC(=O)c1ccccc1NC(=O)CSc1nc2c(c(=O)[nH]1)CCC2`, the Potency entry was “inactive”.

Turning to `NC(=O)c1ccsc1NC(=O)COC(=O)COc1ccc(C=O)cc1`, the Potency result was “inactive”.

On to `Cc1ccsc1-c1nc(CSCC(=O)NCCN2CCCC2)c(C)o1`, for which the Potency entry was “inactive”.

On to `CCOC(=O)C1CCN(Cc2ccc(-c3ccccc3)cc2)CC1`, for which the Potency entry is “inactive”.

Regarding `COC(=O)C(C(=O)Nc1cccc(C)n1)C1CCCCCC1` (configuration not stated), the Potency entry was “inactive”.

For the molecule `COC(=O)c1cc(NC(=O)CN2CCC(C(N)=O)(N3CCCCC3)CC2)cc(C(=O)OC)c1`, the Potency entry was “inactive”.

Consider `NS(=O)(=O)c1ccc(N=Cc2ccc(Br)s2)cc1`, for which the Potency entry is “inactive”.

Take `O=c1c2ccccc2ccc2ccc(P(=O)(O)O)cc12`: the Potency result was “inactive”.

For the molecule `COc1cc(C(=O)NCC(c2ccco2)N2CCCC2)ccc1OCc1ccccc1` (configuration not stated), the Potency entry is “inactive”.

`CC(NC(=O)CCC(=O)N1CCN(S(=O)(=O)c2ccc(Cl)cc2)CC1)c1ccccc1` (configuration not stated): the Potency entry was “inactive”.

Take `COc1cc(OC)cc(C(=O)NCC(=O)N2CCCCCCC2)c1`: the Potency entry is “inactive”.
